In PubChem BioAssay (NCATS):
Inconclusive results are not listed. Unmarked numbers belong to inactive results. Calls follow the shape of the dose curve; as a rule, active = well fitted inhibition curve with a large enough effect; inconclusive = small, poorly fitted or top-dose-only effect; inactive = flat fitted curve, though single readings scatter.
% is scaled to controls: 0 for no effect and ±100 for the full control effect.

Each compound was assayed on KB-3-1 (assay: Cytotoxic Profiling of Annotated Libraries Using Quantitative High-Throughput Screening (AID 1296008; also: nearly all actives have a fitted effect of over 60% in size)). Conditions: Five cell lines viability, CellTiter-Glo ATP luminescence, 48-72 h; max response: hits give low values.
How it was run: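 Cells exposed to compounds for 48 or 72 hr at 37 degrees Celsius. Viability read as ATP-coupled luminescence with CellTiter-Glo after 10 min at room temperature.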
With O=C(Cc1cccs1)N[C@@H]1C(=O)N2C(C(=O)[O-])=C(C[n+]3ccccc3)CS[C@H]12 the max response was 6.88%.
CC(=O)O[C@@H]1CC2CCC1(C)C2(C)C (some centres undefined) showed a max response of -0.31%.
With NC(=O)OCC(O)COc1ccc(Cl)cc1 (centres undefined) the max response was 15.4%.
c1ccc2cc(C3=NCCN3)ccc2c1 showed a max response of -9.97%.
For CCCCC(O)c1ccccc1 (centres undefined), the max response was 6.09%.
For CC[C@@H](C(=O)[C@@H](C)[C@@H](O)[C@H](C)[C@@H]1O[C@@H]([C@@H](CC)C(=O)O)CC[C@@H]1C)[C@H]1O[C@]2(C=C[C@@H](O)[C@]3(CC[C@@](C)([C@H]4CC[C@](O)(CC)[C@H](C)O4)O3)O2)[C@H](C)C[C@@H]1C, the max response was -24.3%.
In the case of CN[C@@H]1[C@@H](O)[C@@H](O[C@@H]2[C@@H](O)[C@H](OC3OC(CN)=CCC3N)[C@@H](N)C[C@H]2N)OC[C@]1(C)O (some centres undefined), the max response was -18.5%.
COC(=O)[C@H]1[C@H]2C[C@@H]3c4[nH]c5cc(OC)ccc5c4CCN3C[C@H]2C[C@H](OC)[C@@H]1OC gave a max response of 14.2%.
CC(C)(C)NC[C@H](O)COc1ccccc1C1CCCC1 was tested, and the max response was 1.39%.
